PMC10668032, “Altered binding affinity of SIX1-Q177R correlates with enhanced WNT5A and WNT pathway effector expression in Wilms tumor”
The full ranking holds about 33,000 sequences; the median of “e-score” is about -0.05, and the highest 2% start at about 0.38. Shown is part of a subset that was picked to be rich in the highest values.

The sequences below were run against T1, SIX1-Q177R homeodomain (human, UniProt Q15475 108-198, Q177R) (assay: universal protein binding microarray; Universal all-10-mer PBM (8x60K, AMADID 030236), 300 nM GST-tagged protein, Alexa Fluor 488 anti-GST; buffer, salt, pH and temperature not stated (as in Berger); high values mean tight binding). Conditions: protein: ivt; tags: N-terminal GST; dsDNA, one strand shown.
T1 sequence: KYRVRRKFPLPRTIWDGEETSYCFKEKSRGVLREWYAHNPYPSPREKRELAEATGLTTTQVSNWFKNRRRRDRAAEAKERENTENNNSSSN
Method in brief: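 Homeodomains fused to GST were made by in vitro transcription/translation and measured by anti-GST western blot with a recombinant GST standard curve. At 300 nM final concentration, they were applied in duplicate to universal 'all 10-mer' protein binding microarrays (8×60K format).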

| Sequence | binding signal |
| --- | --- |
| GTAGTGTA | 0.427 ± 0.00906 E-score |
| CGCACACC | 0.395 ± 0.0298 E-score |
| CGTATCCA | 0.159 ± 0.0161 E-score |
| CAATAGTG | 0.17 ± 0.0397 E-score |
| ACCGCACA | 0.232 ± 0.00335 E-score |
| ACACGATA | 0.3751 ± 0.00175 E-score |
| GTGTCCGA | 0.413 ± 0.0127 E-score |
| GGATAACA | 0.204 ± 0.00942 E-score |
| CACCGGTG | 0.418 ± 0.0109 E-score |
| ACCCCGGT | 0.298 ± 0.00305 E-score |
| GCGTTTAC | 0.16 ± 0.0218 E-score |
| ATACACGC | 0.396 ± 0.0178 E-score |
| CGGGAACA | 0.157 ± 0.0155 E-score |
| GCACCAAC | 0.261 ± 0.0127 E-score |
| CTAGATAC | 0.165 ± 0.0452 E-score |
| GGATCCCC | 0.298 ± 0.0202 E-score |
| GCTGGGTA | 0.227 ± 0.00462 E-score |
| ACACCGAA | 0.4689 ± 0.000997 E-score |
| GGAGACAC | 0.397 ± 0.0125 E-score |
| CGTGACTC | 0.207 ± 0.00528 E-score |
| ACTCTTAT | 0.212 ± 0.0414 E-score |
| ATGTTACA | 0.177 ± 0.00778 E-score |
| ACGCACAC | 0.307 ± 0.0495 E-score |

| Sequence | binding signal |
| --- | --- |
| AGGTGCAC | 0.264 ± 0.00684 E-score |
| ACTTAATG | 0.219 ± 0.0268 E-score |
| CTGGTGCA | 0.234 ± 0.0234 E-score |
| ACGTGTAA | 0.413 ± 0.0225 E-score |
| CCGACCGG | 0.172 ± 0.0141 E-score |
| GCAATACC | 0.166 ± 0.00689 E-score |
| CACCCAGG | 0.284 ± 0.0239 E-score |
| CACCTGAA | 0.2354 ± 0.0017 E-score |
| GATAACCC | 0.19 ± 0.0215 E-score |
| ACACTCAC | 0.39 ± 0.00873 E-score |
| AACACGCC | 0.366 ± 0.013 E-score |
| CTGACCCC | 0.283 ± 0.0439 E-score |
| CACACATA | 0.15 ± 0.0738 E-score |
| CCCCGGCC | 0.233 ± 0.0259 E-score |
| ACTGATCC | 0.16 ± 0.00427 E-score |
| GTGAACAC | 0.4118 ± 0.00099 E-score |
| ACACGACG | 0.368 ± 0.0133 E-score |
| ACACTACT | 0.393 ± 0.0188 E-score |
| GAGGGTGC | 0.237 ± 0.0114 E-score |
| CACGGATG | 0.155 ± 0.0314 E-score |
| CACCCCGC | 0.337 ± 0.0136 E-score |
| CCCCGACC | 0.15745 ± 0.000156 E-score |
| GGGTTTAA | 0.232 ± 0.0257 E-score |

| Sequence | binding signal |
| --- | --- |
| ACCGCACC | 0.247 ± 0.013 E-score |
| CCGACACG | 0.418 ± 0.0317 E-score |
| CACTACAC | 0.443 ± 0.00461 E-score |
| CACTGAGG | 0.227 ± 0.0197 E-score |
| CGCACCCG | 0.245 ± 0.0361 E-score |
| GCACACGC | 0.256 ± 0.0166 E-score |
| CAACACAC | 0.342 ± 0.0337 E-score |
| ATCGTGTG | 0.229 ± 0.0199 E-score |
| ACCGAATA | 0.155 ± 0.00809 E-score |
| ACCCCTCG | 0.3069 ± 0.00276 E-score |
| AACTACCC | 0.151 ± 0.011 E-score |
| AACTGTGT | 0.159 ± 0.066 E-score |
| ACACGGCT | 0.3983 ± 0.00124 E-score |
| GATACCCC | 0.419 ± 0.00493 E-score |
| AGTGTCAA | 0.424 ± 0.0101 E-score |
| AGCACCAT | 0.16 ± 0.0114 E-score |
| CTACACTC | 0.412 ± 0.0145 E-score |
| CCAACACC | 0.47 ± 0.00509 E-score |
| CACGTGCG | 0.171 ± 0.0176 E-score |
| CTAGTGTA | 0.391 ± 0.0289 E-score |
| CCCCCTAC | 0.267 ± 0.031 E-score |
| GGGAACCC | 0.184 ± 0.0515 E-score |
| ATTCGGGG | 0.1763 ± 0.00138 E-score |

| Sequence | binding signal |
| --- | --- |
| ACACGCGC | 0.363 ± 0.0139 E-score |
| GCTGAACA | 0.169 ± 0.0308 E-score |
| GGGTGTGA | 0.429 ± 0.0152 E-score |
| GTGTCGTA | 0.45 ± 0.0119 E-score |
| CGCAACAC | 0.366 ± 0.00704 E-score |
| CCGAGACA | 0.274 ± 0.00602 E-score |
| TGAACACA | 0.173 ± 0.0727 E-score |
| AACCTACA | 0.192 ± 0.0148 E-score |
| GGGTCCAA | 0.218 ± 0.025 E-score |
| AGGGTGTG | 0.4 ± 0.015 E-score |
| GGACACGA | 0.356 ± 0.0172 E-score |
| CCCCGGTA | 0.284 ± 0.00694 E-score |
| AGCACACG | 0.257 ± 0.015 E-score |
| CCACGGGG | 0.194 ± 0.0115 E-score |
| ATGTGTCA | 0.253 ± 0.0258 E-score |
| CCGGATCC | 0.249 ± 0.0202 E-score |
| CGTGATAC | 0.248 ± 0.0091 E-score |
| GTATACAA | 0.155 ± 0.0122 E-score |
| CGGATCCG | 0.183 ± 0.00497 E-score |
| GGTGCTTA | 0.234 ± 0.00599 E-score |
| GCGTACGC | 0.235 ± 0.0141 E-score |
| CACTCATG | 0.244 ± 0.00471 E-score |
| TACCCCCA | 0.304 ± 0.00484 E-score |

| Sequence | binding signal |
| --- | --- |
| AGTGTCCG | 0.365 ± 0.00508 E-score |
| CACCTAGC | 0.168 ± 0.00559 E-score |
| CATACACG | 0.385 ± 0.00816 E-score |
| CACCATTA | 0.266 ± 0.00672 E-score |
| CACTGTAC | 0.194 ± 0.0212 E-score |
| ACCCGACT | 0.207 ± 0.0388 E-score |
| CTCGAGTA | 0.164 ± 0.00196 E-score |
| CACCAGGA | 0.25 ± 0.00664 E-score |
| CAGGACAC | 0.423 ± 0.02 E-score |
| CGTGTATA | 0.367 ± 0.0156 E-score |
| CCACCTAC | 0.17 ± 0.0551 E-score |
| AGTTGGGG | 0.16 ± 0.00841 E-score |
| ATTGATCC | 0.187 ± 0.0355 E-score |
| CGACACCC | 0.488 ± 0.01 E-score |
| GGTGATAC | 0.313 ± 0.00834 E-score |
| ACCCTGAG | 0.245 ± 0.0251 E-score |
| GATCCACA | 0.157 ± 0.00291 E-score |
| ACAGACAC | 0.392 ± 0.013 E-score |
| CACCAGGC | 0.336 ± 0.016 E-score |
| CCCAACAC | 0.403 ± 0.0145 E-score |
| CACTGGGG | 0.287 ± 0.0142 E-score |
| CCCCCATA | 0.192 ± 0.0334 E-score |
| AGGTGTCC | 0.464 ± 0.0052 E-score |

| Sequence | binding signal |
| --- | --- |
| GGGTTATA | 0.2303 ± 0.000672 E-score |
| GTATCATA | 0.29 ± 0.00996 E-score |
| GTGTTTAA | 0.375 ± 0.015 E-score |
| CCCGGGAG | 0.189 ± 0.00274 E-score |
| TAGTATCA | 0.221 ± 0.0229 E-score |
| CACGTCAC | 0.16 ± 0.0113 E-score |
| ACACACCT | 0.386 ± 0.00817 E-score |
| CGGTGAGA | 0.177 ± 0.0168 E-score |
| GGGTAACA | 0.281 ± 0.0312 E-score |
| CACCGGGA | 0.176 ± 0.00643 E-score |
| AACACACG | 0.231 ± 0.0156 E-score |
| GTAGTGAC | 0.26 ± 0.0183 E-score |
| ACACCAAT | 0.473 ± 0.00609 E-score |
| AACACTAT | 0.295 ± 0.0435 E-score |
| CTCGGATA | 0.188 ± 0.0289 E-score |
| CCCGACGC | 0.151 ± 0.00346 E-score |
| GTGTAGGA | 0.4 ± 0.00559 E-score |
| ACCAACTC | 0.169 ± 0.01 E-score |
| GGGTATAA | 0.152 ± 0.0231 E-score |
| TGTACACA | 0.353 ± 0.00919 E-score |
| ATGACGCC | 0.172 ± 0.00576 E-score |
| TATTCTAA | 0.213 ± 0.0183 E-score |
| GTGTAGCA | 0.425 ± 0.0131 E-score |

| Sequence | binding signal |
| --- | --- |
| CCCGACCC | 0.187 ± 0.0176 E-score |
| ACCCAGAA | 0.179 ± 0.00761 E-score |
| GATACGGA | 0.215 ± 0.00231 E-score |
| CCCCTACC | 0.237 ± 0.0383 E-score |
| ATTGAGTG | 0.18 ± 0.0318 E-score |
| CTAGACCC | 0.184 ± 0.00755 E-score |
| AGACTCGG | 0.16 ± 0.0294 E-score |
| GTCCACAC | 0.211 ± 0.0298 E-score |
| TCGTGACA | 0.329 ± 0.0128 E-score |
| CCCCCGAC | 0.272 ± 0.00679 E-score |
| AATGGTAT | 0.227 ± 0.00525 E-score |
| CACCGTGA | 0.277 E-score |
| ACGCCACG | 0.171 ± 0.0126 E-score |
| CCCCCCGG | 0.254 ± 0.0183 E-score |
| AGTGTGCA | 0.185 ± 0.00583 E-score |
| CGCACTAC | 0.152 ± 0.0379 E-score |
| CGGTGCCA | 0.19 ± 0.0233 E-score |
| TAACACCA | 0.477 ± 0.00686 E-score |
| ACACCCAG | 0.4602 ± 0.00339 E-score |
| CACCCAAA | 0.255 ± 0.0189 E-score |
| CCAGGATC | 0.193 ± 0.0154 E-score |
| ACACCAGT | 0.48 ± 0.008 E-score |
| ACCCTGTG | 0.207 ± 0.0277 E-score |

| Sequence | binding signal |
| --- | --- |
| TCGTGTAA | 0.434 ± 0.0291 E-score |
| ATACCCGC | 0.266 ± 0.0158 E-score |
| CACGTTCA | 0.158 ± 0.0324 E-score |
| AAGTGTGA | 0.188 ± 0.0231 E-score |
| CACTCACA | 0.228 ± 0.0123 E-score |
| CACTATAG | 0.192 ± 0.0146 E-score |
| CTACCCCC | 0.268 ± 0.0213 E-score |
| CCCGAGTA | 0.167 ± 0.00344 E-score |
| ACCTCCGA | 0.172 ± 0.0111 E-score |
| AACCAGTG | 0.183 ± 0.00569 E-score |
| CCACTCGC | 0.222 ± 0.00987 E-score |
| GCGAACAC | 0.4086 ± 0.0011 E-score |
| ATAGCACG | 0.157 ± 0.0235 E-score |
| TACCCGTA | 0.168 ± 0.00327 E-score |
| ACGGTGTG | 0.367 ± 0.0153 E-score |
| CAGTGTAA | 0.42 ± 0.0273 E-score |
| CCTCACAC | 0.279 ± 0.0153 E-score |
| CCGTGTTC | 0.384 ± 0.0141 E-score |
| CCAGCACC | 0.153 ± 0.0163 E-score |
| CACTAGTC | 0.208 ± 0.0318 E-score |
